PubChem BioAssay (NCATS)
Inconclusive results are not listed. Calls of active or inactive are those of the source. Calls come from the whole dose curve; as a rule, active = well fitted cell-killing curve with a large enough effect; inconclusive = small, poorly fitted or top-dose-only effect; inactive = flat fitted curve, though single readings scatter.

Test: SW1088 Cancer Cell Toxicity qHTS against the NCATS CANVASS Library (AID 1347350); note: nearly all actives have a fitted effect of over 75% in size
Settings: SW1088 viability, CellTiter-Glo luminescence, 72 h; series mostly up to 38.3 µM; activity change, negative = cytotoxicity: at the top concentration
From the text: Natural products and their derivatives continue to be wellsprings of nascent therapeutic potential. However, many laboratories have limited resources for biological evaluation, leaving their previously isolated or synthesized compounds largely or completely untested. To address this issue, the Canvass library of natural products was assembled (https://tripod.nih.gov/canvass), in collaboration with academic and industry researchers, for quantitative high-throughput screening (qHTS) across a diverse set of cell-based and biochemical assays. The pure (>85% purity by liquid chromatography/mass spectrometry [LC/MS]) Canvass library of 346 natural products were submitted by 45 academic laboratories and companies around the world. We collected pure natural products to circumvent deconvolution and structure elucidation due to time and resource limitations. The library was formatted into 1536-well plates and evaluated in 50 qHTS (in an 11-pnt concentration series) bioassays with broad scope of disease-relevant mechanisms. The resulting data set from 50 different assays was then systematically analyzed to identify overall trends and specific natural products with interesting biological activities. Reported herein are the results of each individual qHTS and their corresponding assay protocol. National Center for Advancing Translational Sciences (NCATS), Rockville, MD National Institute of Health (NIH), Bethesda, Maryland
Cancer Cell Toxicity protocol for cell lines COV-362, OV-KATE, OV-SAHO, UWB1.289, UWB1.289-WTBRCA1, HEK-293, HPAF-II, Panc-1005, SW1088, or U-118MG. 1. In a 1536 well, white solid bottom tissue culture plates (Corning 7494), corresponding cells (COV-362, OV-KATE, OV-SAHO, UWB1.289, UWB1.289-WTBRCA1, HEK-293, HPAF-II, Panc-1005, SW1088, or U-118MG) were dispensed in each well at a final concentration of 1000 cells / well (6uL volume) using the Multidrop Combi (Thermo Fisher Scientific) dispenser. 2. The plates were incubated for 4 hours at 37 degrees C/5% CO2/95% Rh. 3. Compounds were pin transferred (~23nL volume) via Wako Pin-tool (Wako Automation, Richmond VA) equipped with a 1536 pin head. The assay plates were treated with compounds in an 11-pnt concentration series with a final concentration range of […] to 85uM. 4. Bortezomib was used as a single dose control (0.5mM column 4, rows 1 - 32) at a final concentration of 1.9uM and as a 16pnt titration (1mM; 1:2 dilution; 16-points; n = 2; column 3, rows 1 - 32) with final concentration range of 0.1nM - 3.8uM. 5. The assay plates were incubated for 72 hours at 37 degrees C/5% CO2/95% Rh. 6. 3uL CellTiter-Glo detection reagent was then added to the plates (columns 2 - 48, rows 1 - 32) and incubated at room temperature for additional 15min. 7. Luminescence signal was acquired via the ViewLux plate reader (PerkinElmer) using a clear filter, 2 second exposure and 2x binning settings.
% is set by controls: 0 for no effect and ±100 for the full control effect; potency is the fitted concentration of half-maximal effect.

SMILES | outcome | Potency | activity change, negative = cytotoxicity
CNCCc1ccccc1 | inactive | – | –
CCCCC[C@@H]1OC(=O)[C@@H](C)N(C)C(=O)[C@H](CCCCC)OC(=O)C(C)N(C)C(=O)[C@H](CCCCC)OC(=O)[C@@H](C)N(C)C(=O)[C@H](CCCCC)OC(=O)C(C)N(C)C1=O (some centres not stated) | – | 6.68 µM (active) | –
C[C@]12CC(O)C3[C@@H](CCC4C[C@@H](O)CC[C@@]43CO)[C@@]1(O)CCC2C1=CC(=O)OC1 (some centres not stated) | – | – | -9.12% (inactive)
CCC(=O)CCCCC[C@@H]1NC(=O)[C@H]2CCCCN2C(=O)[C@H]([C@@H](C)CC)NC(=O)[C@H](Cc2cn(OC)c3ccccc23)NC1=O | – | 2.66 µM (active) | –
CNCCc1ccc(O)cc1 | – | – | 4.19% (inactive)
CC(=O)N[C@H]1CCN2CCC[C@H]12 | inactive [at 85.4 µM] | – | –
CCC[C@H]1CC[C@H]2[C@H](C)CCC[C@H]2N1 | – | – | -16.1% (inactive)
COc1ccc2c3c([nH]c2c1)C(C)=NCC3 | – | – | -12.5% (inactive)
c1ccc2c3c([nH]c2c1)CNCC3 | – | 26.6 µM (active) | –
C/C=C1/CN2CC[C@]34C(=Nc5ccccc53)[C@@H]2C[C@@H]1[C@H]4C(=O)OC | inactive [at 76 µM] | – | –
CC=C1CN(C=O)[C@H]2C[C@@H]1[C@@H](C(=O)OC)[C@@]13CCOC21Nc1ccccc13 (some centres not stated) | – | – | -20% (inactive)
CCN1C[C@]2(C)CC[C@H](O)[C@]34C1C(C[C@H]23)[C@@]12CC[C@H](CC14)[C@](O)(COC(=O)c1ccc(OC)c(OC)c1)[C@H]2O (some centres not stated) | – | – | -6.7% (inactive)
O=C(c1ccccc1O)c1[nH]c(Cl)c(Cl)c1-n1c(C(=O)c2ccccc2O)cc(Cl)c1Cl | – | 0.749 µM (active) | –
CC1=CC2CC[C@@H]3[C@@H](C)C[C@H](C)[C@@H](C1)N23 (some centres not stated) | inactive | – | –
CN1C(=O)[C@]23CC4C(C)(C)[C@@]5(C[C@@]41CN2CC[C@@]3(C)O)C(=O)Nc1c5ccc2c1OC=CC(C)(C)O2 (some centres not stated) | – | – | -2.08% (inactive)
NCCc1ccccc1 | inactive | – | –
COc1ccc2c(c1)[nH]c1c(C)nccc12 | inactive [at 76 µM] | – | –
CC1=CC(=O)C2=C(C)C[C@H](O)[C@@H]3[C@H](OC(=O)[C@@H]3C)[C@@H]12 | – | – | -0.308% (inactive)
CO[C@@H](/C=C/CC/C=C/C(=O)O)[C@@H](O)[C@H](C)[C@@H](O)/C(C)=C/[C@H](C)C(=O)CCCC1CC(=O)NC(=O)C1 | inactive | – | –
COC(=O)C1=C2Nc3ccccc3[C@@]23CCN2CC(C(C)=O)C1C[C@H]23 (some centres not stated) | – | – | -10.8% (inactive)
CO[C@@H](/C=C/CC/C=C/C(=O)O)[C@@H](O)[C@H](C)/C=C(\C)[C@@H](O)[C@H](C)C(=O)CCCC1CC(=O)NC(=O)C1 | – | – | 0.491% (inactive)
COc1ccc(C23Oc4cc(OC)cc(OC)c4[C@](O)([C@H](c4ccccc4)C2C(=O)NCCCCNC(=O)c2ccccc2)[C@@H]3O)cc1 (some centres not stated) | – | – | -6.86% (inactive)
CC[N@@+]1([O-])C[C@]2(C)CC[C@@H](O)[C@@]34C5C[C@H]6CC[C@@]5(C(C[C@H]23)C41)[C@H](O)[C@@]6(O)CO (some centres not stated) | – | – | -5.77% (inactive)
CCN1C[C@]2(C)CC[C@@H](O)[C@]34C1[C@H](C[C@H]23)C12CCC(CC14)[C@](O)(CO)[C@H]2O (some centres not stated) | inactive | – | –
CO[C@H](c1ccccc1)[C@H]1NC(=O)C(C)NC(=O)C(C[C@@H](C)CO)N(C)C(=O)[C@@H](C(O)c2cn(C(C)(C)C3CO3)c3ccccc23)NC(=O)C(C(C)C=C(C)C)NC(=O)C(CC(C)C)N(C)C(=O)C(C(C)C)NC1=O (some centres not stated) | – | – | -15.4% [at 22.9 µM] (inactive)
CCCC[C@@H]1CC[C@H]2CCCC(CCC)N12 (some centres not stated) | – | – | -0.677% (inactive)
CN(C)Cc1c[nH]c2ccccc12 | inactive | – | –
